# Shown are actives, neighbours in structure and some others; about 4.1% of the full set was active somewhere.
# MPTP inh: inhibitors of mitochondrial permeability transition pore. isolated mouse mitochondria, Ca2+ swelling absorbance, 30 min. inhibition, % at 10 µM. hit rate 1.4% among 360,000. AID 602449;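 active = inhibition of 50% or more, scaled per plate between neutral and stimulator controls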;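 also: 0% = DMSO wells given calcium and 100% = 1 mM EGTA wells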
# NR3A LBD binder: NR3A (human) ligand-binding domain modulation; NR3A LBD differential scanning fluorimetry, Tm shift; 0% = protein alone, 100% = glycine-bound protein; Tm shift relative to glycine control, % at 25 µM; hit rate 2.5% among 340,000; AID 1259313;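 active = melting temperature shift of at least 10% of the positive control shift, at one fixed dose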
# FAS TE block: FAS thioesterase (human) inhibition; hit rate 0.67% among 360,000; recombinant FAS-TE, OMFH fluorogenic substrate, fluorescence endpoint; P49327; AID 602261; inhibition, % at 15 µM;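 active = compounds whose normalised, plate-corrected inhibition of enzyme fluorescence in the single-dose primary screen is 50% or more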;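 also: 0% = DMSO with enzyme and 100% = substrate without enzyme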
# pCIP destab: compounds decreasing mouse p/CIP protein stability; Q05BA5; F442A p/CIP-EGFP cells, EGFP fluorescence, 16 h; decrease of EGFP signal, % at 10 µM; hit rate 0.01% among 290,000; AID 1984;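 active = EGFP signal decrease of at least 30% at 10 µM or well 3 SD below plate mean, unless failing retest; inactive = the rest, including hits failing retest or dose response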
# beta cell repl: MIN6 beta-cell proliferation induction. MIN6 cells proliferation, ATPlite luminescence, 48 h; cells starved in 0.2% serum; 100% = growth in 10% serum. proliferation, % at 10 µM. hit rate 0.29% among 330,000. AID 2380;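 active = compounds whose signal lies at least 3.5 SD above the mean of all wells on their plate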;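 also: 0% = DMSO-treated cells in low-serum medium and 100% = 10% serum control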
# An asterisk follows results filed as active; . = no result shown.
SMILES,MPTP inh,NR3A LBD binder,FAS TE block,pCIP destab,beta cell repl
CCOC(=O)c1c(-c2ccccc2)csc1NC(=O)/C(C#N)=C\c1ccc(O)c(OC)c1,4,18*,14,.,.
Cc1ccc(OCCN2CCC2(C)C(=O)Nc2ccc3c(c2)OCO3)cc1 (stereo unspecified),-1,.,11,.,.
CN(C)S(=O)(=O)c1ccc(NC(=O)c2cc3ccccc3o2)cc1,0,31*,10,-11,-2
CC(C)C[C@H]1CNC(=O)C(=O)N1C[C@H]1CCCN1C[C@H](CC(C)C)N1C[C@H](CC(C)C)N(CCc2ccccc2)C(=O)C1=O,-2,.,-5,.,.
CC(=O)Nc1ccc(NC(=O)CN(c2ccc([N+](=O)[O-])cc2)S(=O)(=O)c2ccccc2)cc1,0,-4,21,-6,-1
CCCCCCCCN1C(=O)[C@H](CC(=O)NCc2ccc(OC)c(OC)c2)C[C@@]2(C(=O)OC)CCCCC=C12,0,.,10,.,.
Cc1cc(C)cc(CC(=O)N2CCC2(C)C(=O)NS(=O)(=O)c2ccccc2)c1 (stereo unspecified),-2,.,-10,.,.
COc1ccc(C(=O)NNC(=O)c2ccccc2[N+](=O)[O-])cc1,-1,0,-9,-6,-2
CC(NS(=O)(=O)c1ccc(OCC(=O)Nc2cccc([N+](=O)[O-])c2)cc1)c1ccccc1 (stereo unspecified),20,19*,18,-10,.
COc1ccc(-c2cc3nc(NCC4CCCCC4)n(C)c(=O)c3s2)cc1OC,-1,.,18,.,.
COc1cc(NC(=O)CSc2nc3ccccc3c(=O)n2C)ccc1NC(=O)c1ccco1,1,13*,-7,-11,-3
CCOc1cc(/C=C(\C#N)C(=O)Nc2cccc(C(=O)O)c2)cc(Br)c1OC(=O)c1ccc(OC)cc1,-1,-2,84*,-12,-6
CC(C)(O)C#Cc1ccc(CNC[C@H]2O[C@@H](n3cnc(C(N)=O)n3)[C@H](O)[C@@H]2O)s1,-1,11*,-10,.,.
CCOc1cc(/C=N\NC(=O)c2ccc(NC(=O)C(C)(C)C)cc2)ccc1OC(=O)c1cccc(C)c1,1,1,24,3,-5
COc1cccc(-c2nc(C#N)c(N3CCN(C(=O)c4ccco4)CC3)o2)c1,0,11*,-2,3,-2
CCOc1ccccc1NC(=O)CC1(CC(=O)N2CCOCC2)CCCC1,-1,13*,-9,.,0
Cc1ccc([C@H]2N[C@]3(CCCN(CC4CCCCC4)C3=O)[C@H]3C(=O)N(C)C(=O)[C@@H]23)cc1,1,.,-6,.,.
O=C(CSc1n[nH]c(-c2ccc(Br)cc2)n1)NC1CCCC1,-1,-1,-12,.,0
CC1(C(=O)NS(=O)(=O)Cc2ccccc2C(F)(F)F)CCN1C(=O)Cc1ccsc1 (stereo unspecified),0,.,-9,.,.
CCS(=O)(=O)N1Cc2cc(C(=O)N(C)C)nc(-c3cccc(-c4ccc(F)cc4)c3)c2[C@H]1CCO,-1,.,-12,.,.
O=C(NNC(=O)c1cc(-c2ccc(Cl)c(Cl)c2)nc2ccccc12)Nc1ccccc1,-2,29*,33,3,-4
COc1ccc(C(=O)NCCNC(=O)c2cnccn2)cc1OC,0,2,-4,-14,-1
CNC(=O)c1ccc(Nc2nnc(-c3ccc(O)cc3)c3ccccc23)cc1,1,0,-3,-13,-4
COc1ccc2nc(N/C(N)=N/C(=S)Nc3ccc(C)c(C)c3)nc(C)c2c1,.,.,.,-9,-5
Cc1ccc([N+](=O)[O-])cc1S(=O)(=O)Nc1cccc(-c2ccc(N3CCCC3)nn2)c1,1,12*,44,.,-4
SMILES,MPTP inh,NR3A LBD binder,FAS TE block,pCIP destab,beta cell repl
N#CCC(=O)Nc1ccc(C(=O)OCc2ccccc2Oc2ccccc2)cc1,2,17*,28,-14,-3
O=C(COc1ccc(F)cc1)NNC(=O)Cn1ccc(C(F)(F)F)n1,-2,-1,-5,.,3
C=CCn1c(SCC(=O)Nc2cc(C)on2)nc2sc(C)c(C)c2c1=O,0,21*,-7,-8,0
CCN1CCC(O)(/C=C/c2ccc(C(C)C)cc2)C(C(=O)/C=C/c2ccc(C(C)C)cc2)C1 (stereo unspecified),35,24*,0,.,.
O=C(OCc1ccc(COC(=O)c2ccc(O)cc2)cc1)c1ccc(O)cc1,3,21*,21,2,-5
COc1ccc(C(O)c2nc(-c3ccc4ccccc4c3)cs2)cc1 (stereo unspecified),1,.,20,.,.
O=C(c1cc2c(s1)-c1ccccc1OC2)N1CCCC1,0,-1,4,-6,-3
OC(COc1ccc(OCc2ccccc2)cc1)CN1CCCCC1 (stereo unspecified),0,0,-7,2,-1
COc1ccc(NC(=O)CSc2nc(N3CCCCC3)nc(N3CCCCC3)n2)cc1,-1,13*,-1,1,-2
CC1Sc2ccc(S(=O)(=O)N3CCC(C(=O)NCc4ccc(Cl)cc4)CC3)cc2NC1=O (stereo unspecified),0,-8,7,4,0
Cc1ccc(NC(=O)COC(=O)Cc2c[nH]c3ccccc23)cc1F,0,14*,11,.,1
O=C(COC(=O)/C=C/c1ccc(Br)o1)Nc1ccccc1F,.,.,.,-7,2
O=C(Nc1ccc(N2CCOCC2)c(Cl)c1)c1cccc(F)c1,-1,12*,2,-2,-2
CCCc1ccc(-c2cc(NC(=O)CSc3n[nH]c(N)n3)n(-c3ccccc3)n2)cc1,2,18*,-36,-4,-6
CCOC(=O)N1CCN(Cc2cc(=O)oc3ccc4ccccc4c23)CC1,-2,-3,10,-8,4
CCCCCCOC(=O)Nc1ccc(S(=O)(=O)Nc2cccc([N+](=O)[O-])c2)cc1,17,30*,29,-3,-2
CCOC(=O)c1sc(=S)n(C)c1NC(=O)c1ccccc1Cl,8,-9,-5,6,-4
CCCCN(CC)CCNC(=O)CNC(=O)Cn1ccc2ccccc2c1=O,-1,0,-5,-2,2
CN1CCN(c2oc(-c3ccccc3F)nc2S(=O)(=O)c2ccc(Cl)cc2)CC1,0,10*,8,-11,4
Cc1ccc(NC(=O)c2c(C)noc2-c2snnc2C)cc1,5,12*,33,5,-1
CCCCS(=O)(=O)NC(=O)C1(C)CCN1C(=O)C/C=C/c1ccccc1 (stereo unspecified),-1,.,-10,.,.

# Assay outcomes: PubChem, Sanford-Burnham Center for Chemical Genomics
